From PubChem BioAssay (NCATS)
Inconclusive results are not listed. The source made the active and inactive calls. Unless noted, calls come from the whole dose curve; as a rule, active = well fitted curve in either direction with a large enough effect (not every such curve was filed as active); inconclusive = small, poorly fitted or top-dose-only effect, or another doubt; inactive = flat fitted curve, though single readings scatter.

How the values were obtained:
[1] = AP1 Signaling Pathway (AID 357); conditions: ME-180 AP-1-bla reporter, EGF-induced, beta-lactamase ratio, 5 h;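 note: ME-180 reporter cells stimulated with EGF at its EC50 level; % is set by controls: 0 for no effect and ±100 for the full control effect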
Method in brief: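 Beta-lactamase reporter under AP-1 response element, ME-180 background. Stimulus: EC50 EGF. Compound exposure 5 h, 37 °C. Detection: CCF4, 2.5 h RT, 460/530 nm. Values: AC50 from titration.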

[2] = molecular target: Cytochrome P450 1A2 (Homo sapiens) (UniProt P05177); test: p450-cyp1a2 (AID 410; calls by dose curve; note: potency is the fitted concentration of half-maximal effect;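 for activity change, negative = inhibition: -100% = full effect of reference inhibitor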)
Sequence of Cytochrome P450 1A2 (Homo sapiens) (P05177 whole entry, looked up): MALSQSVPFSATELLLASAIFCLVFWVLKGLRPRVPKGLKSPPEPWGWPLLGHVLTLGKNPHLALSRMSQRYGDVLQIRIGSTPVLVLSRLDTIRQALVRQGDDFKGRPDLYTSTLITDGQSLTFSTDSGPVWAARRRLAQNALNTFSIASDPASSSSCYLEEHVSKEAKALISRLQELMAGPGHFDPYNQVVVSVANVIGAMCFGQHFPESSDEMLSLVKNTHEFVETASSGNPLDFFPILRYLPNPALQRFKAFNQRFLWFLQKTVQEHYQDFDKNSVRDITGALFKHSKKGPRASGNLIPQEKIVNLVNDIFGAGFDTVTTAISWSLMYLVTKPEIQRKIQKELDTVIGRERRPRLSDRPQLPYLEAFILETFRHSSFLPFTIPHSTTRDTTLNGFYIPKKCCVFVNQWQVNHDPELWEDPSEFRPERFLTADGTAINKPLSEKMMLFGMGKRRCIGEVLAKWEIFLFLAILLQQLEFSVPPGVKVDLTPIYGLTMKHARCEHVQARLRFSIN
Method in brief: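 20nM CYP1A2 with 100uM Luciferin-ME (at Km) in 100mM KPO4; compound preincubated 10 min, NADPH regeneration added, 60 min at room temperature. Luciferin quantified by luminescence after detection reagent; normalized to 57 uM furafylline.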

[3] = NFAT Signaling Pathway (AID 444); conditions: Jurkat NFAT-bla M1, carbachol, beta-lactamase ratio, 5 h;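 note: carbachol stimulus at about its EC50 of 1 µM final; % is set by controls: 0 for no effect and ±100 for the full control effect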
Method in brief: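 Jurkat cells carrying an NFAT-driven β-lactamase reporter and co-transfected muscarinic M1 receptor were treated with compound plus carbachol (1 uM final, an EC50 level) for 5 h at 37 °C. CCF4 loading followed for 1 h at RT; 460/530 nm ratio gave %activity.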

[4] = Stat Signaling Pathway (AID 446); conditions: ME-180 (cervical carcinoma) SIE beta-lactamase reporter, IL-6 stimulated, 5 h;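 note: ME-180 cervical cancer cells given 40 pM IL-6 alongside compound; SIE-controlled beta-lactamase reporter measured as 460/530 nm FRET emission ratio; % is set by controls: 0 for no effect and ±100 for the full control effect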
Method in brief: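 IL-6/STAT signaling read in ME-180 cells via an SIE beta-lactamase reporter. Stimulus was 40 pM IL-6 (its AC50) for 5 hrs, so both activation and inhibition register.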

[5] = molecular target: Glucocorticoid receptor (Homo sapiens) (UniProt P04150); test: GR-GFP Redistribution (AID 450;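 active = compounds whose dose series gives a full or clear partial fitted curve of increased nuclear translocation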; note: potency is the fitted concentration of half-maximal effect); conditions: U2OS GR-GFP nuclear translocation, laser cytometry, 2 h
Sequence of Glucocorticoid receptor (Homo sapiens) (P04150 whole entry, looked up, the tested form may be a part): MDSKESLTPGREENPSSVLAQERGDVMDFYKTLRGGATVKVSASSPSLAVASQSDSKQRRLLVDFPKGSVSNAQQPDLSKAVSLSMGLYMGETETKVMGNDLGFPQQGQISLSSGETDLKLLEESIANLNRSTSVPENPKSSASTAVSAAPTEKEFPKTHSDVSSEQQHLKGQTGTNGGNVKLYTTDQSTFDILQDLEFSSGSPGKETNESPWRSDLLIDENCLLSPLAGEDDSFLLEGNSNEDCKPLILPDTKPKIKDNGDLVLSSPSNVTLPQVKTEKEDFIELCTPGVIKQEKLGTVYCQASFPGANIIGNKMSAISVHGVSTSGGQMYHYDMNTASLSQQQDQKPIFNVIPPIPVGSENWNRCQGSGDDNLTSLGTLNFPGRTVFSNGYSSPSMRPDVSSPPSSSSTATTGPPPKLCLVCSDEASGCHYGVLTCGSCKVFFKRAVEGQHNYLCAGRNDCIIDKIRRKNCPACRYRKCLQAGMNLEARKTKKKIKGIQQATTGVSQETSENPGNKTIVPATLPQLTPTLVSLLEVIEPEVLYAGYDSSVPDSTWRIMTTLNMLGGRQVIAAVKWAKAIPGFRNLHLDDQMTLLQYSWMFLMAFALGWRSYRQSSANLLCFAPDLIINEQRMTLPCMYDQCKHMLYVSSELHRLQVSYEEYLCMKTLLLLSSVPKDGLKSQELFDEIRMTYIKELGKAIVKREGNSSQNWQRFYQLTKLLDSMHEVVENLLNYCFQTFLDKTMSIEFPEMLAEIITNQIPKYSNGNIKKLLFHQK

[6] = molecular target: Glucocorticoid receptor (Homo sapiens) (UniProt P04150); test: GR-EFC Redistribution (AID 451; calls by dose curve; note: potency is the fitted concentration of half-maximal effect); conditions: CHO-K1 GR-EFC translocation, beta-gal luminescence, 2 h
Method in brief: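 CHO-K1 cells stably expressing nuclear-localized β-gal enzyme acceptor and GR fused C-terminally to the enzyme donor fragment; ligand-driven nuclear translocation restores β-gal by complementation. Compounds titrated up to 46 uM final, 2 h at 37 °C; luminescence read.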

[7] = molecular target: Mitogen-activated protein kinase 10 (Mus musculus) (UniProt Q61831); test: JNK3 AlphaScreen Assay (AID 530);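 note: kinase came from lysate of stimulated human HepG2 cells; signal reports phosphorylation of biotinylated GST-cJun 1-79 at Ser73 with 10 µM ATP; % is set by controls: 0 for no effect and ±100 for the full control effect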
Method in brief: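 Inhibitors reduce antibody binding to phosphorylated biotin-cJun, lowering AlphaScreen luminescence. Lysates from HepG2 cells pre-activated by IL-1beta plus TNF-alpha supplied JNK3; compounds were titrated.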

[8] = molecular target: 3',5'-cyclic-AMP phosphodiesterase 4B (Homo sapiens) (UniProt Q07343); test: qHTS Assay for Inhibitors of PDE-IV (AID 607; active = well fitted activation curve with a large enough effect in the main read-out, with a control signal flat, not every such curve was filed as active; note: % of control where 0% means no effect)
Sequence of 3',5'-cyclic-AMP phosphodiesterase 4B (Homo sapiens) (Q07343 whole entry, looked up): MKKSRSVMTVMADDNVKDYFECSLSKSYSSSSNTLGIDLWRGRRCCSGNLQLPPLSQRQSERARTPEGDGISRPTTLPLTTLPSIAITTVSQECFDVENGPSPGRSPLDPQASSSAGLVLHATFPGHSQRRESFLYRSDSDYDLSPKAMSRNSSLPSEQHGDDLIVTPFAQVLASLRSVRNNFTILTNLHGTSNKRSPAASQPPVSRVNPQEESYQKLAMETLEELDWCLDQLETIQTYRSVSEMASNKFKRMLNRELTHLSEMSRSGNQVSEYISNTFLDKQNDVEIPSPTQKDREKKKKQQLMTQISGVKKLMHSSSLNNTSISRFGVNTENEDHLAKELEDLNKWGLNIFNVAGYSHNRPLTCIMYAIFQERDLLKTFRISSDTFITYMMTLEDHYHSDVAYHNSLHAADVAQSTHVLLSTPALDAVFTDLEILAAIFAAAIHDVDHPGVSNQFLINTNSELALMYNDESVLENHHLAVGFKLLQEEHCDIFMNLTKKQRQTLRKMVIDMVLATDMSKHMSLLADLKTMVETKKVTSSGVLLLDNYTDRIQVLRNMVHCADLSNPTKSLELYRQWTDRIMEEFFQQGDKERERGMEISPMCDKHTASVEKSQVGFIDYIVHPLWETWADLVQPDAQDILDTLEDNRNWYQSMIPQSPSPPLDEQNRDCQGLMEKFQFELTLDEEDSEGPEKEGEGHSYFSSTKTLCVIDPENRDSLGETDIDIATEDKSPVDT
Method in brief: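 Live HEK293 cells with a modified cyclic nucleotide-gated (CNG) channel report intracellular cAMP via membrane-potential dye fluorescence (ex 535/em 590 nm). Endogenous PDE-IV was targeted. Compounds were tested at up to 22.9 uM final; RO 20-1724 100 uM served as control.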

[9] = molecular target: Guanine nucleotide-binding protein G(i) subunit alpha-1 (Homo sapiens) (UniProt P63096); test: qHTS Assay for Inhibitors of RGS12 GoLoco Motif Activity (Green Fluorophore) (AID 879; active = well fitted curve in the direction sought with a large enough effect; an effect the other way counts as inactive or inconclusive;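 note: 0% = labeled peptide with Gαi1 and full inhibition = labeled peptide alone without protein; negative values mean loss of peptide binding seen as reduced polarization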)
Sequence of Guanine nucleotide-binding protein G(i) subunit alpha-1 (Homo sapiens) (P63096 whole entry, looked up): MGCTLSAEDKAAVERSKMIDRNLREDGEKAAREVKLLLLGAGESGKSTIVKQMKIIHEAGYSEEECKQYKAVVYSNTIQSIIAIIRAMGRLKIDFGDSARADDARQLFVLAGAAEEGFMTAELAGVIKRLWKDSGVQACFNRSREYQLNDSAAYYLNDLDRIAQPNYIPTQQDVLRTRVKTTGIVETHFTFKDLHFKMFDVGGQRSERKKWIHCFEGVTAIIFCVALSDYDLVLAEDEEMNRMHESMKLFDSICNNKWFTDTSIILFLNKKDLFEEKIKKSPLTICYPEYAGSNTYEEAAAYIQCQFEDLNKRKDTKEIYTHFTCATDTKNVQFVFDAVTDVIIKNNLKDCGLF
Method in brief: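 Fluorescence polarization assay: 50 nM Gαi1 with 10 nM FITC-labeled RGS12 GoLoco peptide in 10 mM Tris pH 7.5, 150 mM NaCl, 0.1 mM GDP, 0.05% NP40, 10 min at room temperature with compound.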

[10] = molecular target: Cytochrome P450 3A4 (Homo sapiens) (UniProt P08684); test: qHTS Assay for Activators of Cytochrome P450 3A4 (AID 885; active = well fitted curve in the direction sought with a large enough effect; an effect the other way counts as inactive or inconclusive; note: nearly all actives have a fitted effect of over 65% in size)
Sequence of Cytochrome P450 3A4 (Homo sapiens) (P08684 whole entry, looked up): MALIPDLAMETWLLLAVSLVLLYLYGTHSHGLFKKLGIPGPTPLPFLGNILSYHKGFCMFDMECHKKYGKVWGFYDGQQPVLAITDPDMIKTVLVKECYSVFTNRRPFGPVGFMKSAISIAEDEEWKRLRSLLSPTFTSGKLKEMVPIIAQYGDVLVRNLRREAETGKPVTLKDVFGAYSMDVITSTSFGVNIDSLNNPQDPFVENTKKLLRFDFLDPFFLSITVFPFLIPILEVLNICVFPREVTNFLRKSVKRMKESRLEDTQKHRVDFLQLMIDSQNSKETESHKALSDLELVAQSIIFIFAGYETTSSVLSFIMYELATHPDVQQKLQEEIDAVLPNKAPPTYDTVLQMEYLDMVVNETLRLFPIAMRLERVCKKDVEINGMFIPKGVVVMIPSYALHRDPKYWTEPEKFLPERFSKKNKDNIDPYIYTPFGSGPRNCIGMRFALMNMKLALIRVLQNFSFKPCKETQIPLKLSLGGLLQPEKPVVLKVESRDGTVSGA
Method in brief: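 Quantitative HTS format: compounds preincubated with 20nM human CYP3A4 and Luciferin-PPXE substrate at KM, reaction started by NADPH regeneration, stopped after 60 min, luciferase luminescence read 20 min later.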

[11] = qHTS Assay for Identification of Small Molecule Agonists for Thrombopoietin (TPO) Signaling Pathway (AID 917; active = well fitted curve in the direction sought with a large enough effect; an effect the other way counts as inactive or inconclusive; note: % is set by controls: 0 for no effect and ±100 for the full control effect)
Method in brief: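 Activators of TPO signaling were sought in murine Ba/F3 cells transfected with the human receptor, using a luciferase gene driven by the Glycoprotein IIb promoter; 24-hr compound exposure at 37 C alongside 26 pM TPO, in IL-3-free medium.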

[12] = molecular target: Muscarinic acetylcholine receptor M1 (Rattus norvegicus) (UniProt P08482); test: qHTS Assay for Antagonists of Acetylcholine Muscarinic M1 Receptor: Kinetic Measurement of Intracellular Calcium Response (AID 943; active = well fitted curve in the direction sought with a large enough effect; an effect the other way counts as inactive or inconclusive; note: nearly all actives have a fitted effect of over 75% in size)
Sequence of Muscarinic acetylcholine receptor M1 (Rattus norvegicus) (P08482 whole entry, looked up): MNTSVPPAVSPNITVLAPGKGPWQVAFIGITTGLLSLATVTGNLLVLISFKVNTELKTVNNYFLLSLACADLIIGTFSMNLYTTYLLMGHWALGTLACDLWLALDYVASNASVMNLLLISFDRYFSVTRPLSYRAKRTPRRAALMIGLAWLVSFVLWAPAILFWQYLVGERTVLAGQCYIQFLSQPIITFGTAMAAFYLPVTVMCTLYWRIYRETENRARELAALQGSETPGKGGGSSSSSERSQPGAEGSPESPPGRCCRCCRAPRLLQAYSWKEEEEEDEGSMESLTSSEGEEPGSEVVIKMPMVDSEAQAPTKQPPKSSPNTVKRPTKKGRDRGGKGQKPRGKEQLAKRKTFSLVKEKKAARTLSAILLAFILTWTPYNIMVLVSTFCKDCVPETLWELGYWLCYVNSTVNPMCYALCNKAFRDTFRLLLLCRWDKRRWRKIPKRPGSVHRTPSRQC
Method in brief: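 CHO cells expressing rat M1 receptor, Fluo-4 loaded, preincubated 10 min with compound, then stimulated with EC80 carbachol (100 nM final). Kinetic calcium fluorescence over 4 min; response taken as peak over basal signal.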

[13] = molecular target: Muscarinic acetylcholine receptor M1 (Rattus norvegicus) (UniProt P08482); test: qHTS Assay for Antagonists of Acetylcholine Muscarinic M1 Receptor: Measurement of IP-One Response (AID 944; active = well fitted curve in the direction sought with a large enough effect; an effect the other way counts as inactive or inconclusive; note: nearly all actives have a fitted effect of over 75% in size)
Method in brief: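 CHO cells stably expressing rat M1, pretreated 10 min with compound, then stimulated 30 min with carbachol at EC80 (200 nM) in LiCl-containing buffer pH 7.4; IP1 accumulation read by HTRF competition (665/620 nm).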

[14] = molecular target: Pyruvate kinase PKM (Homo sapiens) (UniProt P14618); test: qHTS Assay for Activators of Human Muscle Pyruvate Kinase (AID 954; active = well fitted curve in the direction sought with a large enough effect, not every such curve was filed as active;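 note: 0% = uninhibited enzyme and -100% = no enzyme or full thiadiazolimine inhibition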)
Sequence of Pyruvate kinase PKM (Homo sapiens) (P14618 whole entry, looked up): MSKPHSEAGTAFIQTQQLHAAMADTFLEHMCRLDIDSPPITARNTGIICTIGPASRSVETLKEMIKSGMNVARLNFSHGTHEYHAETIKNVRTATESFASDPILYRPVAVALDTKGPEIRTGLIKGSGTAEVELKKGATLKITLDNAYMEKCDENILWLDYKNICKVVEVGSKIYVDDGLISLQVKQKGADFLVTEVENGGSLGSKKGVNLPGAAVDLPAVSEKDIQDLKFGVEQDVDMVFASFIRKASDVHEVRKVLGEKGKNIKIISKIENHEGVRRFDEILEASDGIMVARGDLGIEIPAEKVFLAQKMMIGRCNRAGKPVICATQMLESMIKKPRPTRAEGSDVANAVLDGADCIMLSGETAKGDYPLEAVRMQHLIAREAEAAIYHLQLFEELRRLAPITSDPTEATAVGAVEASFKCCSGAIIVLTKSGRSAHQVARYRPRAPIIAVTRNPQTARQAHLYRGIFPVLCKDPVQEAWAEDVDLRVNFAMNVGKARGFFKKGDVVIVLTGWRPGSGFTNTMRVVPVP
Method in brief: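 Enzyme was run at intermediate activity so both inhibitors and activators could be detected. ATP formed from ADP and PEP by 0.1 nM human PKM2 during a 1 h room-temperature incubation was quantified by coupled luciferase luminescence.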

[15] = molecular target: Alpha-galactosidase A (Homo sapiens) (UniProt P06280); test: Counterscreen for Glucocerebrosidase Inhibitors: qHTS Assay for Human alpha-Galactosidase at pH 4.5 (AID 992; active = well fitted curve in the direction sought with a large enough effect; an effect the other way counts as inactive or inconclusive; note: 0% is about no effect)
Sequence of Alpha-galactosidase A (Homo sapiens) (P06280 whole entry, looked up): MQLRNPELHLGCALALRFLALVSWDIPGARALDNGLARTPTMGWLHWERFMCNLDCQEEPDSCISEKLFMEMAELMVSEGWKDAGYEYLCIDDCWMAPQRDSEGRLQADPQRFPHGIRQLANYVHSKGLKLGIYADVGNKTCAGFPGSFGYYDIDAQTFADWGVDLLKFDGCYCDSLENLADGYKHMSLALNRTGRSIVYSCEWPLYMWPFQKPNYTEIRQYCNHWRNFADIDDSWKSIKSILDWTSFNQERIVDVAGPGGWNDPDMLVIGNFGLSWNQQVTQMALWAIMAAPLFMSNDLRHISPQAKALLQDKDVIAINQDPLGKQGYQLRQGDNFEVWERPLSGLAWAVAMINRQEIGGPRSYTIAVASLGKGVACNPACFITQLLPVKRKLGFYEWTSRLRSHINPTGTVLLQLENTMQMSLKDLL
Method in brief: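 Read-out is 4-methylumbelliferone fluorescence (365 nm excitation, 440 nm emission) after a pH 10 NaOH/glycine stop. Reactions held 2 nM enzyme and 80 uM substrate at pH 4.5 for 20 min at room temperature.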

[16] = molecular target: alpha-glucosidase (Oryza sativa, rice) (UniProt Q653V4); test: Counterscreen for Glucocerebrosidase Inhibitors: qHTS Assay for Rice alpha-Glucosidase at pH 5.0 (AID 997; active = well fitted curve in the direction sought with a large enough effect; an effect the other way counts as inactive or inconclusive;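 note: 0% = full activity with enzyme and -100% = basal without enzyme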)
Method in brief: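 Rice alpha-glucosidase (4 nM final) with 400 uM 4-methylumbelliferyl-alpha-D-glucopyranoside in citrate buffer pH 5.0, 20 min at room temperature, stopped at pH 10; fluorescence 365/440 nm, compounds 0.7 nM–77 uM, AC50 from Hill fits.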

[17] = at 7.69 µM (top of the series) unless noted

CC(C)/C(=N/[N+](C)(C)C)c1ccccc1
inactive: activity change, negative = inhibition [1, 17] 3.83% | activity change, negative = inhibition [2] -16.2% [at 2.29 µM] | activity change, negative = inhibition [3, 17] -1.16% | activity, negative = inhibition [4, 17] 0.141% | Potency [5] > 46 µM | Potency [6] > 9.22 µM | Potency [7] | Potency [8]

C[N+](C)(C)/N=C\c1ccc(O)c(O)c1
active: Potency [2] 10 µM
inactive: activity change, negative = inhibition [1, 17] 4.59% | activity change, negative = inhibition [3, 17] 8.29% | activity, negative = inhibition [4, 17] 3.02% | Potency [5] > 46 µM | Potency [6] > 9.22 µM | Potency [7]

O=C(C[n+]1ccc2ccccc2c1)c1ccc2ccc3ccccc3c2c1
inactive: activity change, negative = inhibition [1, 17] 0.901% | activity change, negative = inhibition [3, 17] -15.5% | activity, negative = inhibition [4, 17] 0.433% | Potency [5] > 46 µM | Potency [6] > 9.22 µM | Potency [7] | Potency [8]
active: Potency [2] 2.51 µM

Nc1ncnc2nc(N3CCN(CCO)CC3)[nH]c12
inactive: activity change, negative = inhibition [1, 17] 2.43% | activity change, negative = inhibition [2] -1.2% [at 2.29 µM] | activity change, negative = inhibition [3, 17] 8.33% | activity, negative = inhibition [4, 17] -1.25% | Potency [5] > 46 µM | Potency [6] > 9.22 µM | Potency [7] | Potency [8]

Cc1nnc(SCC2=C(C(=O)O)N3C(=O)[C@@H](NC(=O)Cn4cnnn4)[C@@H]3SC2)s1
inactive: activity change, negative = inhibition ([1]; at 17.2 µM (top of the series)) 3.67% | activity change, negative = inhibition ([1]; at 38 µM (top of the series)) 2.44% | Potency [2] | activity change, negative = inhibition ([3]; at 17.2 µM (top of the series)) 2.74% | activity change, negative = inhibition ([3]; at 38 µM (top of the series)) -2.96% | activity, negative = inhibition ([4]; at 17.2 µM (top of the series)) 8.89% | activity, negative = inhibition ([4]; at 38 µM (top of the series)) -5.18% | Potency [7] | Potency [8] | outcome [9] | Potency [10] | outcome [11] | Potency [12] | Potency [13] | outcome [14] | outcome [15] | Potency [16]

[O-][N+](CCO)(CCO)c1ncnc2nc[nH]c12
inactive: activity change, negative = inhibition [1, 17] 1.99% | Potency [2] | activity change, negative = inhibition [3, 17] -3.2% | activity, negative = inhibition [4, 17] -1.19% | Potency [5] > 46 µM | Potency [6] > 9.22 µM | Potency [7] | Potency [8]

O=c1[nH]c(=S)[nH]c2c1CN(CCCN1CCOCC1)CN2
inactive: activity change, negative = inhibition [1, 17] 3.35% | activity change, negative = inhibition [2] -13.5% [at 2.29 µM] | activity change, negative = inhibition [3, 17] 4.33% | activity, negative = inhibition [4, 17] 4.09% | Potency [5] > 46 µM | Potency [6] > 9.22 µM | Potency [7] | Potency [8]
